# Shn3 inh set2: inhibitors of Schnurri-3 3'UTR reporter in osteoblasts; Clone20 osteoblast Shn3 3'UTR firefly luciferase, 24 h; inhibition, % at 12.5 µM; actives 0.52% (n = 360,000); AID 588674;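 active = mean inhibition of at least 75% with every replicate also reaching 75%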;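 also: 0% = median of neutral control wells and 100% = pilot-screen positive control compound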
# LMP1 NFkB inh: Epstein-Barr LMP1 NF-kappaB reporter inhibition | inhibition, % at 12.5 µM | LMP1-induced NF-kappaB luciferase reporter cells, luminescence | actives 0.69% (n = 350,000); in the data active = inhibition above about 41%;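 also: 0% = neutral control wells and 100% = reference inhibitor control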
# Gli-Sufu antag: Gli-Sufu pathway antagonism | actives 0.74% (n = 340,000) | Sufu-KO-LIGHT fibroblasts, Gli luciferase reporter luminescence | inhibition, % at 5 µM;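 active = inhibition above about 55%, limit read from the data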;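 also: 0% = DMSO-treated cells and 100% = wells with medium but no cells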
# Jurkat NFkB inh: lowers PMA/ionomycin-induced NF-kB signal in Jurkat cells | inhibition, % at 4 µM | actives 0.53% (n = 330,000) | AID 435003 | PMA/ionomycin-induced NF-kB luciferase reporter, luminescence; in the data active = inhibition above about 50%
# 697 NFkB inh: inhibitors of the PMA/ionomycin-induced NF-kB reporter in 697 B cells. inhibition, % at 4 µM. actives 0.33% (n = 330,000). AID 435022. 697 B-cell NF-kB luciferase reporter, 16 h; in the data active = inhibition above about 35%
# MITF TRPM1 inh: MITF TRPM1 promoter inhibition in SK-MEL-5 cells. actives 0.83% (n = 330,000). inhibition, % at 12.5 µM. SK-MEL-5 TRPM1 promoter luciferase, 24 h;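 active = mean inhibition across replicates of 60% or more, whatever share of single replicates reaches that level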
# Gli antag conf: Gli-SUFU antagonism confirmation, single concentration | shares compounds with Gli-Sufu antag | Sufu-KO-LIGHT cells, Gli luciferase reporter, luminescence | AID 602428 | inhibition, % at 5 µM | actives 40% (n = 2,500);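 active = mean inhibition at 5 µM reaching about 45%, limit read from the data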;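 also: plate controls were DMSO-treated cells for no effect and wells lacking cells for full effect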
# Gli cytotox: cytotoxicity counter-screen for Gli-SUFU antagonists. shares compounds with Gli-Sufu antag. Sufu-KO-LIGHT cells cytotoxicity, ATP luminescence. cytotoxicity, % at 5 µM. actives 32% (n = 2,500). AID 651994;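 active = mean cytotoxicity at 5 µM above about 25%, limit read from the data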;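 also: cells exposed to compound overnight for roughly 16 to 18 hours; plate controls were DMSO wells with cells for no effect and medium without cells for full effect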
# Wnt3a counter: counter-screen for Gli-SUFU antagonists: Wnt3a reporter inhibition; shares compounds with Gli-Sufu antag; inhibition, % at 6.25 µM; actives 20% (n = 2,500); Wnt-LIGHT cells, Wnt3a-driven luciferase reporter, luminescence; AID 651995;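 active = mean inhibition above about 25%, limit read from the data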
# Active calls of the source: *; ? = inconclusive; · = no result shown. A selection: hits, their analogues and other compounds. The true share with any hit is near 2.3%.
SMILES,Shn3 inh set2,LMP1 NFkB inh,Gli-Sufu antag,Jurkat NFkB inh,697 NFkB inh,MITF TRPM1 inh,Gli antag conf,Gli cytotox,Wnt3a counter
Cc1ccccc1OC(C)C(=O)NC1CCCC1 (stereo not drawn),-5,3,-1,-2,6,3,·,·,·
NS(=O)(=O)c1ccc(NC(=S)N2CCN(Cc3ccc(Cl)c(Cl)c3)CC2)cc1,21,-6,11,0,5,-14,·,·,·
O=C(N/N=C\c1cc(Cl)ccc1O)c1ccc(S(=O)(=O)N2CCCCC2)cc1,91*,23,73*,32,-67,66*,78*,37*,61*
Cc1cc(C)cc(NC(=S)NC(=O)Cc2ccccc2)c1,-4,8,60*,-2,-3,0,12,23,0
CN(C)c1ccc(C=Cc2nccc3ccccc23)cc1,-22,·,·,·,·,·,·,·,·
Cc1ccc(S(=O)(=O)N2CCN(c3ncnc4sccc34)CC2)cc1C,88*,18,52,25,-9,44,47*,26*,36*
COc1cc(C2C3=C(COC3=O)Oc3cc4c(cc32)OCO4)cc(OC)c1OC (stereo not drawn),8,-5,56*,·,·,37,57*,57*,13
CCCCCCCNC1=CC(=O)CC(c2ccccc2)C1 (stereo not drawn),54,-14,59*,30,-17,-6,52*,24,-38
COc1ccc(-n2c(C)cc(C(=O)Cn3nnc4ccccc4c3=O)c2C)cc1,29,-7,-50,-10,-22,-41,·,·,·
O=C(Nc1nc(-c2cc3ccccc3o2)cs1)c1ccc(S(=O)(=O)N2CCCC2)cc1,77,12,50,27,23,43,59*,30*,-11
CC(OC(=O)c1cccc(-n2cnnn2)c1)C(=O)Nc1ccc(F)cc1 (stereo not drawn),78,10,50,7,-23,8,25,10,6
CC(/C=C1\SC(=O)N(CCCC(=O)O)C1=O)=C\c1ccccc1,?,72*,60*,·,·,85*,73*,12,100*
CCC1(O)C(=O)OCc2c1cc1n(c2=O)Cc2cc3c(N)cccc3nc2-1 (stereo not drawn),12,73*,84*,·,·,72*,63*,49*,-83
COc1cc(NC(=O)c2cc3ccccc3cc2OC)ccc1NC(=O)c1cccs1,9,23,57*,3,28,18,35,16,-71
Cc1cc(C#N)c(C)c(SCc2[nH]nc3c2C(c2ccccc2)C(C#N)=C(N)O3)n1 (stereo not drawn),-13,-2,58*,-5,3,6,25,16,0
COc1cc(OC)c(CN2CCC(Cc3ccccc3)CC2)cc1Br,-7,15,53,0,-10,-8,23,21,-36
Nc1nonc1-n1nnc(C(=O)N/N=C/c2ccncc2)c1CSc1ccccc1,17,-3,62*,3,-31,-10,27,20,2
NC(=O)c1ccsc1NC(=O)CN1C(=O)C2CC=CCC2C1=O (stereo not drawn),3,-14,-7,7,18,-1,·,·,·
O=C(O)c1sc2cc(C(F)(F)F)cnc2c1-c1ccccn1,5,3,-15,8,0,-3,·,·,·
CC(=O)N(c1ccc(Cl)cc1)c1c[nH]c2ccccc12,-17,-8,56*,17,5,7,14,8,-11
O=C1/C(=C/c2ccccc2)CCCc2ccccc21,-130,-4,-5,-97,-88,-36,·,·,·
COc1ccc(CN2CCSCC2)c(OC)c1C,3,-2,59*,-8,15,7,17,13,-7
Cc1cc(=O)oc2cc(OCC3CC(c4ccc(N(C)C)cc4)=NO3)ccc12 (stereo not drawn),2,4,99*,0,6,-10,0,17,-71
Cc1ccc(C)c(Cn2nnc(C(=O)Nc3ccc4c(c3)OCCO4)c2N)c1,-53,-31,-32,-32,-63,-80,·,·,·
CCc1ccc(-c2cc3c(=O)n(CC(=O)N4CCCC4)nc(C)n3n2)cc1,-2,7,-13,12,3,3,·,·,·
SMILES,Shn3 inh set2,LMP1 NFkB inh,Gli-Sufu antag,Jurkat NFkB inh,697 NFkB inh,MITF TRPM1 inh,Gli antag conf,Gli cytotox,Wnt3a counter
CCN(CC)C(=O)C1CCCN(C(=O)CCn2nnnc2CN2CCOCC2)C1 (stereo not drawn),-21,1,0,-13,13,2,·,·,·
Cc1ccc(NC(=O)CSc2ccc3c(c2)OCCO3)c(O)c1,82,27,73*,15,0,23,69*,43*,51*
CC(=O)NCCNC(=O)CNC(=O)c1ccc(Cl)cc1,-1,-11,-8,-5,-5,4,·,·,·
CC(=O)OCC1=C(C(=O)O)N2C(=O)C(NC(=O)c3ccc(COc4ccc(Cl)cc4)o3)C2SC1 (stereo not drawn),-29,-5,51,7,5,2,10,8,-14
O=C(CN1CCCC1)N/N=C/c1c(O)ccc2ccccc12,91*,27,55,20,8,38,66*,37*,60*
CCCc1cc(=O)oc2cc(C)cc(OCC(=O)O)c12,14,3,100*,-12,8,13,5,-5,-9
c1ccc2c(c1)nc1n2CCN1CCN1CCCC1,6,0,12,-5,-8,5,·,·,·
C=CCN=C1CC(C)(C)CC(=O)/C1=C(\O)CCCN1C(=O)c2ccccc2C1=O,4,-10,6,-2,1,8,·,·,·
O=C(COc1ccc(Cl)cc1Cl)Nc1ccc(S(=O)(=O)NC2=NCCCCC2)cc1,-11,-1,6,-3,-3,1,·,·,·
Cc1cccc(NC(=O)c2cnn(C)c2)c1C,8,-2,0,-11,-45,9,·,·,·
Cc1onc(-c2c(F)cccc2Cl)c1C(=O)OCC(=O)Nc1cccc(S(=O)(=O)N(C)C)c1,14,4,53,·,·,18,12,6,-50
CN1CCn2cnc(C(=O)Nc3ccc(Cl)cc3)c2C1=O,6,-10,·,·,·,·,·,·,·
CCCc1[nH]n(-c2nc3ccccc3s2)c(=O)c1C=NCCCOC,-27,-8,-1,-1,2,-3,·,·,·
Clc1ccc(SCCOCCN2CCCCC2)cc1,-12,-5,79*,-11,-3,-7,28,13,-26
CN(C)c1ncnc2sc(-c3ccccc3)cc12,-17,6,-23,-11,-2,-24,·,·,·

# Source: PubChem BioAssay (several laboratories)
